TMEM16A act: activates or potentiates the mouse TMEM16A chloride channel | Q8BHY3 | HEK293 TMEM16A/YFP-H148Q/I152L, iodide quench fluorescence; stronger effect = lower value | B-score at 10 µM | 0.3% of 340,000 active;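 active = fluorescence-ratio B-score plate-corrected deviation score at least 3 library SD below zero, with starting fluorescence score within 5 deviations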;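 also: channel opened by trigger with iodide after compound preincubation; score built on the fluorescence ratio of max minus min over baseline; more negative score means more quench and so TMEM16A activation or potentiation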
Kir21 block: inhibitors of mouse Kir2.1 inward-rectifier potassium channel; HEK293-Kir2.1, FluxOR thallium flux fluorescence; stronger effect = lower value; B-score at 10 µM; 0.85% of 310,000 active; AID 1672;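 active = fluorescence ratio B-score at or below minus 3 SD of library scores, with starting-brightness B-score within 2 SD, cut at about -4.2 in these data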;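 also: channel flux triggered by added potassium and thallium sulfate stimulus; B-score of peak minus minimum fluorescence over baseline after thallium stimulus; more negative B-score means stronger Kir2.1 block with less thallium influx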
ANO1 block: mouse TMEM16A channel inhibition, primary screen; Q8BHY3; HEK293 TMEM16A/YFP iodide influx fluorescence, ionomycin; normalized B-score (activity score, 25-100; higher = stronger inhibition) at 10 µM; 1.2% of 310,000 active;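 active = ratio plate-corrected score three or more library SD toward inhibition, starting fluorescence score within five deviations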;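 also: score derived from kinetic fluorescence span divided by baseline fluorescence per well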
KCNK9 block: human KCNK9 channel inhibition. HEK293 KCNK9, FluxOR thallium flux fluorescence; stronger effect = lower value. B-score at 10 µM. 1.2% of 310,000 active;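 active = ratio B-score over 3 SD below the library mean, with starting fluorescence within 5 SD of its mean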;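 also: negative B-score means less thallium flux so channel inhibition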
KCNK3 inh: human KCNK3 channel inhibition, primary screen; O14649; CHO-KCNK3 thallium flux, FluxOR fluorescence; stronger effect = lower value; B-score at 10 µM; 0.84% of 340,000 active; AID 602410;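 active = B-score under library mean minus 4 SD, starting fluorescence ratio at most library mean plus 5 SD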;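 also: more negative B-score means stronger inhibition of thallium flux through KCNK3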
Of the large screens only hits and unclear results are named; the others gave an inactive call. Compounds with a hit are over-represented: about 3.5% of the library has one in this group of screens.

CCc1noc(C)c1C(=O)Nc1cc(S(=O)(=O)N2CCOCC2)ccc1OC(C)C	none
COc1ccc(NS(=O)(=O)c2ccc(-n3nnc4ccccc43)c([N+](=O)[O-])c2)cc1	ANO1 block 25
COc1cc(/C=C2\SC(=S)N(NS(=O)(=O)c3ccc(C)cc3)C2=O)ccc1O	none
CCN(CC(=O)NCc1cccs1)C(=O)c1ccc(OC)c(OC)c1	none
CCOc1ccc(OCCNC(=O)c2cc(C3CC3)nc3c2cnn3C(C)C)cc1	KCNK3 inh -8.9 (no result: Kir21 block, ANO1 block, KCNK9 block)
Nc1nc2c(s1)CCCCCCCCCC2	Kir21 block -7.4
COc1cc(C(=O)OCCc2cc3ccccc3c(=O)o2)cc(OC)c1OC	none (no result: Kir21 block, ANO1 block, KCNK9 block)
NC(=NCCc1ccccc1)NS(=O)(=O)c1cccs1	none
Cc1ccc(C)c(-c2cc(C(=O)NNC(=S)NCC(C)C)c3ccccc3n2)c1	ANO1 block 100
CCNC(=S)N(Cc1ccccc1)Cc1nc2ccccc2c(=O)[nH]1	none
O=C(/C=C/c1cccc([N+](=O)[O-])c1)NCCSCc1c(Cl)cccc1Cl	none
CCOC(=O)c1cc2sccc2n1CC(=O)O	none
O=C([O-])c1ccccc1-[n+]1c(-c2ccccc2)cc(-c2ccccc2)cc1-c1ccccc1	Kir21 block -4.6
CCOC(=O)Cc1csc(NC(=O)COc2ccc(N(C)S(=O)(=O)c3ccc(C)cc3)cc2)n1	KCNK9 block -6.75
CCOC(=O)c1c(C)[nH]c(C)c1C(=O)COC(=O)c1cc2ccccc2cc1O	none
CCOC(=O)N1CCN(C(=O)COc2cc(=O)n(C)c3ccccc23)CC1	ANO1 block 25
O=C(COC(=O)CNC(=O)C1CCCCC1)Nc1cc(C(F)(F)F)ccc1Cl	none (no result: Kir21 block, ANO1 block, KCNK9 block)
O=C1S/C(=C\c2ccc(O)c([N+](=O)[O-])c2)C(=O)N1Cc1cccc([N+](=O)[O-])c1	ANO1 block 100
N#CC1=C(SCc2ccccc2)NC(=O)CC1c1ccc(O)cc1 (configuration not stated)	Kir21 block -4.4
CC1CN(Cc2ccccc2)c2ccccc2NC1=S (configuration not stated)	Kir21 block -4.23
CC(C)c1ccc2nc(SCC(=O)NCC3CCCO3)c(C#N)cc2c1 (configuration not stated)	none
CCOC(=O)N1CCN(Cc2ccc3ccccc3c2)CC1	none
CC(C)(Sc1ccc(CCN(CCCCC2CCCCC2)C(=O)NC2CCCCC2)cc1)C(=O)O	ANO1 block 100 (no result: Kir21 block, KCNK9 block)
COc1ccc2c(c1)C(=NN)c1cc(OC)ccc1-2	none
CC(C)c1cccc(C(C)C)c1OCCCCCN1CCOCC1	Kir21 block -5.1
Cc1ccccc1OCC(=O)Nc1ccccc1N1CCCCC1	KCNK9 block -8
Cc1cccc(OCC(=O)Nc2ccc3c(c2)nc(CCN2CCCCC2)n3C)c1	none
O=C1CSC(c2cccnc2)N1Cc1ccc(Cl)cc1Cl (configuration not stated)	Kir21 block -4.4
CCC(C(=O)O)n1nnc(-c2ccc(-c3ccc(OC)cc3)cc2)n1 (configuration not stated)	none
O=C(CN1C(=O)C2CC=CCC2C1=O)NC1CCCc2ccccc21 (configuration not stated)	TMEM16A act -22.8
CCOC(=O)Cn1nnnc1CN(Cc1ccccc1)Cc1cc2cc(CC)ccc2[nH]c1=O	ANO1 block 25
O=C(Nc1ccccn1)c1ccc2c(c1)S(=O)(=O)c1ccccc1C2=O	none
CN(CCOc1ccccc1Cl)Cc1ccccc1	none
COc1ccc(NC(=O)c2cccc(N3C(=O)C4C5C=CC(C5)C4C3=O)c2)cc1 (configuration not stated)	none
CNc1ccccc1C(C)(C)c1cc(-c2cccc([N+](=O)[O-])c2)no1	none
c1ccc2c3c([nH]c2c1)C(C1CCCCC1)N(Cc1ncc[nH]1)CC3 (configuration not stated)	Kir21 block -4.6
O=C(CSc1nnc(SCc2ccccc2)s1)N/N=C/C=C/c1ccccc1[N+](=O)[O-]	KCNK9 block -7.8
